Test results: article PMC4336329 (PLoS ONE, 2015)
Out of some 310,000 compounds screened, about 14,000 (4.5%) showed an effect of 50% or more. The effect is printed as a negative number. Only a selection was taken, and strong results are over-represented in it overall.
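Further: peak tail current of the secondary pulse compared with the same well before compound.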

What follows are molecules tested against human ether-à-go-go-related gene (hERG) potassium channel (human, UniProt Q12809) (assay: primary screen, population patch clamp on CHO cells stably expressing hERG; higher = less effect of the substance).
human ether-à-go-go-related gene (hERG) potassium channel, sequence (Q12809 whole entry, looked up): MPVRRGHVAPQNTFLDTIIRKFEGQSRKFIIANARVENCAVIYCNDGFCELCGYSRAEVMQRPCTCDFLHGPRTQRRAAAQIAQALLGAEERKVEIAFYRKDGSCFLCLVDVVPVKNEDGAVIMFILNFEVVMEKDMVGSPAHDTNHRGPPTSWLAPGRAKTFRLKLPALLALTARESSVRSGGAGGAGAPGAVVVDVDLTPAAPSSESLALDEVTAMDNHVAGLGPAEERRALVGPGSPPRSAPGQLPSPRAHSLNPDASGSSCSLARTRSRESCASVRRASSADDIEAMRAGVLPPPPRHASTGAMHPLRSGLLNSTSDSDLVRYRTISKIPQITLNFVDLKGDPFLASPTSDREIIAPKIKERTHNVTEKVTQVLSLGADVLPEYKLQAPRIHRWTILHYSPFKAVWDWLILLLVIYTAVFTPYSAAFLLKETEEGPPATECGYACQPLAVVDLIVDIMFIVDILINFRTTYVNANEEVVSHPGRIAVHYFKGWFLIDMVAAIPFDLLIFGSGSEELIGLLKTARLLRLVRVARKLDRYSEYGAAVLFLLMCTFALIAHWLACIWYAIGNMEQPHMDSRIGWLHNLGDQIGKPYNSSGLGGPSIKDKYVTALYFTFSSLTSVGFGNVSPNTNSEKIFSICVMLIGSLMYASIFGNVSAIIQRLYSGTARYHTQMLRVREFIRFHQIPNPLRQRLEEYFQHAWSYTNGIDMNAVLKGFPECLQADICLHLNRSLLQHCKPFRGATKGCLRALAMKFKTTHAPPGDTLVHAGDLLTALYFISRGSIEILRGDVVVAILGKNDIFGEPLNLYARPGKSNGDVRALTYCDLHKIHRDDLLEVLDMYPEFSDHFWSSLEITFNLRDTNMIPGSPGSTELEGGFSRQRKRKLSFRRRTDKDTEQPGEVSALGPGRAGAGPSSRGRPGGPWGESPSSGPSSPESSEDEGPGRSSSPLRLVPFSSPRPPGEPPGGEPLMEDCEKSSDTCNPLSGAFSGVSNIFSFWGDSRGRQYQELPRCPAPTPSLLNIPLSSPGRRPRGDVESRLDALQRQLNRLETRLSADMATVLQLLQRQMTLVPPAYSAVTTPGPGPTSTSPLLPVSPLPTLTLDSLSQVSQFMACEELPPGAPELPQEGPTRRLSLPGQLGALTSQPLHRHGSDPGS
`CCOC(=O)N1CCN(C(=O)/C(=C/c2ccc(OC)c(OC)c2)NC(=O)c2ccccc2)CC1` was tested, and the “hERG current change (%, negative = inhibition) at 10uM” value was -34.5%. For `Cc1ccc(-c2nn3c(C)nnc3s2)cc1NCc1c(F)cccc1Cl`, the “hERG current change (%, negative = inhibition) at 10uM” value was 2.39%. In the case of `CC12COC3(C(=O)Nc4ccc([N+](=O)[O-])cc4)CC1CCC32C` (stereo not drawn), the “hERG current change (%, negative = inhibition) at 10uM” value is reported as -32.1%. For `O=C(CCNC(=O)c1ccco1)Nc1ccc(Cl)c(C(F)(F)F)c1`, the “hERG current change (%, negative = inhibition) at 10uM” value was -16.3%. `CN(Cc1ccc(F)cc1)C(=O)c1cccc(OCc2ccccc2)c1` was tested, and the “hERG current change (%, negative = inhibition) at 10uM” value was -16.9%. `Cc1cccc(OC(C)C(=O)Nc2ccccc2C(=O)N2CCCCC2)c1` (stereo not drawn) was tested, and the “hERG current change (%, negative = inhibition) at 10uM” value was -0.472%. In the case of `CC(C)Cc1ccc(CN2CCCC(NC(=O)CCN3CCCO3)C2)cc1` (stereo not drawn), the “hERG current change (%, negative = inhibition) at 10uM” value is reported as -43.4%. With `CC(C)N(C(=O)/C=C/c1cccc([N+](=O)[O-])c1)C(C)C` the “hERG current change (%, negative = inhibition) at 10uM” value was -13.8%. In the case of `COc1cccc2cc(C(=O)NCc3ccco3)c(=O)oc12`, the “hERG current change (%, negative = inhibition) at 10uM” value is reported as 2.32%. With `COCCN(C(=S)Nc1cc(C)cc(C)c1)C(C)c1cccnc1` (stereo not drawn) the “hERG current change (%, negative = inhibition) at 10uM” value was -58.4%. With `COc1ccc(N2CCN(C(CNC(=O)Oc3ccccc3)c3cccnc3)CC2)cc1` (stereo not drawn) the “hERG current change (%, negative = inhibition) at 10uM” value was -27.5%. For `CCC(C(=O)NC1CCCC1)N(C(=O)c1snc(C(N)=O)c1N)c1ccc(OC)c(OC)c1` (stereo not drawn), the “hERG current change (%, negative = inhibition) at 10uM” value was 15.5%. With `OC(COc1ccc2cc(Br)ccc2c1)CN1CCCC1` (stereo not drawn) the “hERG current change (%, negative = inhibition) at 10uM” value was -70.2%. For `Cc1ccc(C(C)C)c(OCC(=O)NCC(c2cccs2)N2CCOCC2)c1` (stereo not drawn), the “hERG current change (%, negative = inhibition) at 10uM” value was -48.1%. For `NNC(=O)CN1C(=O)CN=C(c2ccccc2)c2cc(Br)ccc21`, the “hERG current change (%, negative = inhibition) at 10uM” value was -5.51%. In the case of `CC1(C)Cc2c(cnn2-c2cccc(F)c2)C(NC(=O)c2csnn2)C1` (stereo not drawn), the “hERG current change (%, negative = inhibition) at 10uM” value is reported as -78.3%. With `Br.CCCCN1C2=NCCCN2c2cc(C)c(C)cc21` the “hERG current change (%, negative = inhibition) at 10uM” value was -65.4%. `Cc1ccnn1CC(=O)N/N=C/c1ccc([N+](=O)[O-])s1` was tested, and the “hERG current change (%, negative = inhibition) at 10uM” value was -3.9%. For `O=C(Nc1cccc(/C=C/c2ccccn2)c1)c1ccc(-n2cncn2)c([N+](=O)[O-])c1`, the “hERG current change (%, negative = inhibition) at 10uM” value was -24.9%. In the case of `Cl.OCCN1C2=NCCCN2c2ccccc21`, the “hERG current change (%, negative = inhibition) at 10uM” value is reported as 5.78%. `O=C(CN1CCN(c2ccccn2)CC1)Nc1ccc(OCc2ccccc2)cc1` was tested, and the “hERG current change (%, negative = inhibition) at 10uM” value was -45.3%. `CO/N=C/c1cccn1-c1nccc(N(C)C)c1C#N` was tested, and the “hERG current change (%, negative = inhibition) at 10uM” value was -2.01%. With `C#CCOCCOCCOCCNc1nc(N2CCN(C(=O)[C@H]([C@@H](C)CC)n3cc([C@@H](N)Cc4ccc(O)cc4)nn3)CC2)nc(N2CCN(C(=O)[C@H]([C@@H](C)CC)n3cc([C@@H](N)CC(C)C)nn3)CC2)n1.Cl` the “hERG current change (%, negative = inhibition) at 10uM” value was 0.378%. For `O=c1cc(-c2ccccc2)nc(N2CCCCC2)[nH]1`, the “hERG current change (%, negative = inhibition) at 10uM” value was -13.7%. For `Cc1nn(Cc2n[nH]c(=S)n2Cc2ccccc2)c(C)c1Cl`, the “hERG current change (%, negative = inhibition) at 10uM” value was 14%. In the case of `CCOc1cc(C2Nc3ccccc3C(=O)N2c2ccccc2)c(Br)cc1OCC(=O)O` (stereo not drawn), the “hERG current change (%, negative = inhibition) at 10uM” value is reported as -53.8%. In the case of `O=C1/C(=C/c2ccncc2)N2CCC1CC2`, the “hERG current change (%, negative = inhibition) at 10uM” value is reported as 2.32%. In the case of `COc1ccc(CN2CCN(Cc3ccc4cc(F)ccc4n3)CC2CCO)c(C)c1C` (stereo not drawn), the “hERG current change (%, negative = inhibition) at 10uM” value is reported as -63.7%. In the case of `CC(=O)c1ccc(-n2nncc2C)cc1`, the “hERG current change (%, negative = inhibition) at 10uM” value is reported as 19.8%. For `CCOC(=O)C1(CCCc2ccccc2)CCN(CCCn2cccn2)CC1`, the “hERG current change (%, negative = inhibition) at 10uM” value was -79.1%. In the case of `Cc1cccc(OCCCCCNCCO)c1`, the “hERG current change (%, negative = inhibition) at 10uM” value is reported as 3.93%. In the case of `Cc1ccc(S(=O)(=O)N2CCN(C(=O)COC(=O)c3c(C)noc3C)CC2)c(C)c1`, the “hERG current change (%, negative = inhibition) at 10uM” value is reported as -18.8%. With `Cc1cc(Nc2ccc(Br)cc2)nc(-c2ccccc2O)n1` the “hERG current change (%, negative = inhibition) at 10uM” value was 19.9%. `CN(C(=O)c1cc(COc2ccc(F)c(F)c2)on1)C1CCOC1` (stereo not drawn) was tested, and the “hERG current change (%, negative = inhibition) at 10uM” value was -13.1%. `O=[N+]([O-])c1ccc(N2CCCCCC2)c([N+](=O)[O-])c1` was tested, and the “hERG current change (%, negative = inhibition) at 10uM” value was 3.24%. For `O=C(Nc1cc(Cl)ccc1Oc1ccccc1)c1ccc(F)cc1`, the “hERG current change (%, negative = inhibition) at 10uM” value was -14.1%. In the case of `O=C(c1ccc([N+](=O)[O-])s1)N1CCN(c2ccccc2)CC1`, the “hERG current change (%, negative = inhibition) at 10uM” value is reported as -25.8%. With `O=C(NCCc1nc2ccccc2[nH]1)/C(=C/c1ccco1)NC(=O)c1ccc(Br)o1` the “hERG current change (%, negative = inhibition) at 10uM” value was -63.2%. For `CCOC(=O)C1C2C=CC3(CN(Cc4ccccc4)C(=O)C13)O2` (stereo not drawn), the “hERG current change (%, negative = inhibition) at 10uM” value was 13.7%. With `CCOC(=O)Cc1cc(OC)c(OC)cc1Cc1cc(OC)c(OC)cc1CC(=O)OCC` the “hERG current change (%, negative = inhibition) at 10uM” value was 9.74%. For `COc1ccc(Cl)cc1NC(=O)Nc1cc(C)on1`, the “hERG current change (%, negative = inhibition) at 10uM” value was 0.43%. With `CC(C)CNC(=S)N(CCN(C)C)Cc1cc2cc3c(cc2[nH]c1=O)OCO3` the “hERG current change (%, negative = inhibition) at 10uM” value was 0.354%. With `CCOc1ccc(NC(=O)CSc2ccc3nnc(-c4ccccn4)n3n2)cc1` the “hERG current change (%, negative = inhibition) at 10uM” value was -54.3%. `CN(CCC#N)C(=O)CSc1nc2scc(-c3ccccc3)c2c(=O)[nH]1` was tested, and the “hERG current change (%, negative = inhibition) at 10uM” value was -12.6%. For `Cc1ccc(N2CC(C(=O)OCc3ccc([N+](=O)[O-])cc3)CC2=O)cc1` (stereo not drawn), the “hERG current change (%, negative = inhibition) at 10uM” value was -58.5%. In the case of `COc1ccc(-c2nnc(OCc3ccccc3)c3ccccc23)cc1`, the “hERG current change (%, negative = inhibition) at 10uM” value is reported as 1.82%. For `CCN(CC)CCCNC(=O)c1nn(-c2ccc(OC)cc2OC)c(=O)c2ccccc12`, the “hERG current change (%, negative = inhibition) at 10uM” value was -0.745%. `CC1CCCC(C)N1NC(=O)c1cccc(S(=O)(=O)N2CCc3ccccc32)c1` (stereo not drawn) was tested, and the “hERG current change (%, negative = inhibition) at 10uM” value was -2.22%.
